Source: PubChem BioAssay AID1347420 (Sanford-Burnham Center for Chemical Genomics, 2020)
Out of some 1,300 compounds screened, about 980 (75%) were called active. Roughly 4% stayed inconclusive and do not appear here. This is one part of the list.

Target: Sulfhydryl oxidase 1 (Homo sapiens) (UniProt O00391)
Assay: inhibition of human sulfhydryl oxidase QSOX1 – biochemical, HyperBlu H2O2 luminescence, HTS, primary screen (AID 1347420)
Conditions: recombinant QSOX1, HyperBlu H2O2 luminescence; at 12.5 µM; hits give high values; active = any value above zero

Chain of Sulfhydryl oxidase 1 (Homo sapiens) (O00391 whole entry, looked up): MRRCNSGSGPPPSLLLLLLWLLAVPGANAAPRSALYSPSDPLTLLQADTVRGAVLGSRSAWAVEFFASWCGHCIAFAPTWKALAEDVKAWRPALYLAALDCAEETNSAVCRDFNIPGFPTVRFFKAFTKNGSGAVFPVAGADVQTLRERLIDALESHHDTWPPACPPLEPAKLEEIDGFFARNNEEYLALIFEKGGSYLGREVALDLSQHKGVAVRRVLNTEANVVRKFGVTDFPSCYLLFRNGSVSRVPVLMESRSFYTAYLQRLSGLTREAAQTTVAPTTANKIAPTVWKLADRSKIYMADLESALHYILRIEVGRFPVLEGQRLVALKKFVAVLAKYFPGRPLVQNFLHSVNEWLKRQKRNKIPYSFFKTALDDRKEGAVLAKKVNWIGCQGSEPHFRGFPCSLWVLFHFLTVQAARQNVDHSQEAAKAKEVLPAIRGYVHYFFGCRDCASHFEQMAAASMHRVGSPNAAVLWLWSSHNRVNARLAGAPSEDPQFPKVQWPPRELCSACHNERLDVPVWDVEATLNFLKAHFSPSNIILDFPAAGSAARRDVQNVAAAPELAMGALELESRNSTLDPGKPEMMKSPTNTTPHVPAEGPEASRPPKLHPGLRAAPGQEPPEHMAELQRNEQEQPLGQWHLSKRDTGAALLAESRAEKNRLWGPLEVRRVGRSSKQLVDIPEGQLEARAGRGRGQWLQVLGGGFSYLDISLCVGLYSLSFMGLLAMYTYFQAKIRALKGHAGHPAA

Row | Structure (SMILES) | inhibition
1 | NCCCCNCCCN | -8.3% (inactive)
2 | CCCCCCCCCCC/C=C\C(C)(C)/C=C\CCCC(=O)O | 25.2% (active)
3 | O=C(CCCN1CCC(O)(c2cccc(C(F)(F)F)c2)CC1)c1ccc(F)cc1 | 1.8% (active)
4 | COc1cc2nc(N3CCCN(C)CC3)nc(NC3CCN(Cc4ccccc4)CC3)c2cc1OC | 5.4% (active)
5 | COc1cccc(-c2cc(=O)c3ccccc3o2)c1N | 7.6% (active)
6 | O=C(O)/C(=C/c1c(C(=O)O)[nH]c2cc(Cl)cc(Cl)c12)c1ccccc1 | 12.3% (active)
7 | N#C/C(=C\c1ccc(O)c(O)c1)C(=O)c1ccc(O)c(O)c1 | 81.2% (active)
8 | Cc1ccc(Cl)c(Nc2ccccc2C(=O)O)c1Cl | 7.8% (active)
9 | CN1C[C@H](C(=O)N[C@]2(C)O[C@@]3(O)[C@@H]4CCCN4C(=O)[C@H](Cc4ccccc4)N3C2=O)C[C@@H]2c3cccc4[nH]cc(c34)C[C@H]21 | 50.6% (active)
10 | CC12C(=O)OC(=O)C1(C)C1CCC2O1 (centres undefined) | 1.8% (active)
11 | CC(=O)c1ccc(S(=O)(=O)NC(=O)NC2CCCCC2)cc1 | -1.5% (inactive)
12 | CC1=C(/C=C/C(C)=C/C=C/C(C)=C\C(=O)O)C(C)(C)CCC1 | 3.1% (active)
13 | CN(C)CCC(c1ccccc1)c1ccccn1 (centres undefined) | 4.2% (active)
14 | CC(/C=C/c1cccc(Oc2ccc(F)cc2)c1)N(O)C(N)=O (centres undefined) | 17.2% (active)
15 | Cc1[nH]c(=O)c(C#N)cc1-c1ccc2nccn2c1 | 1% (active)
16 | CCN(c1nc(N)c(C(=O)N=C(N)N)nc1Cl)C(C)C | 22.6% (active)
17 | CN1CCN(CCCN2c3ccccc3Sc3ccc(C(F)(F)F)cc32)CC1 | 97% (active)
18 | c1cnc2c(c1)ccc1cccnc12 | 9.8% (active)
19 | O=c1[nH]c(=O)n([C@H]2C[C@H](O)[C@@H](CO)O2)cc1Br | 6.3% (active)
20 | CC(CCc1ccccc1)NCC(O)c1ccc(O)c(C(N)=O)c1 (centres undefined) | 12.9% (active)
21 | CO[C@@]1(NC(=O)CSCC#N)C(=O)N2C(C(=O)O)=C(CSc3nnnn3C)CS[C@@H]21 | 10% (active)
22 | C1CCC(N=C(NC23CC4CC(CC(C4)C2)C3)N2CCOCC2)CC1 | 8.2% (active)
23 | O=C(O)c1cc(=O)c2ccccc2[nH]1 | -7.5% (inactive)

Row | Structure (SMILES) | inhibition
24 | CCCn1c(=O)c2c(ncn2C)n(CCC)c1=O | 11.9% (active)
25 | c1ccc(C2CN3CCSC3=N2)cc1 (centres undefined) | -12.3% (inactive)
26 | O=C(CCNNC(=O)c1ccncc1)NCc1ccccc1 | 0.1% (active)
27 | O=c1[nH]c2cc(C(F)(F)F)ccc2n1-c1cc(C(F)(F)F)ccc1O | 11.5% (active)
28 | COc1cc2nc(N3CCN(C(=O)C4CCCO4)CC3)nc(N)c2cc1OC (centres undefined) | 8.6% (active)
29 | O=C1C(SCCO)=C(SCCO)C(=O)c2ccccc21 | 66.7% (active)
30 | CCC1(c2ccccc2)C(=O)NCNC1=O | -13.9% (inactive)
31 | COC1(C2=NCCN2)COc2ccccc2O1 (centres undefined) | 2.6% (active)
32 | c1ccc(-c2ccccn2)nc1 | 7.1% (active)
33 | O=C(O)Cc1c[nH]c2ccc(O)cc12 | 47.5% (active)
34 | COC(=O)C1=C(C)NC(C)=C(C(=O)OCCN(C)Cc2ccccc2)C1c1cccc([N+](=O)[O-])c1 (centres undefined) | 6.8% (active)
35 | OCc1ccc(-c2nn(Cc3ccccc3)c3ccccc23)o1 | 0.6% (active)
36 | O[Si](CCCN1CCCCC1)(c1ccc(F)cc1)C1CCCCC1 (centres undefined) | 4.4% (active)
37 | C[C@]12CC[C@@H]3c4ccc(O)cc4CC[C@H]3[C@@H]1CC[C@@H]2O | 24.6% (active)
38 | NCCc1ccc(O)c(O)c1 | 61.7% (active)
39 | Cn1cnc([N+](=O)[O-])c1Sc1ncnc2nc[nH]c12 | 19.5% (active)
40 | O=C(CCCN1CCC(O)(c2ccc(Cl)cc2)CC1)c1ccc(F)cc1 | 4.3% (active)
41 | Nc1ncnc2nc(-c3ccc(N4CCOCC4)nc3)cc(-c3cccc(Br)c3)c12 | -3% (inactive)
42 | Nc1nc2c(cnn2CCc2ccccc2)c2nc(-c3ccco3)nn12 | 17% (active)
43 | NC1C=CC=C(C(=O)O)C1 (centres undefined) | 21.6% (active)
44 | CNC(=O)c1cc2c(cn1)[nH]c1ccccc12 | 4.2% (active)
45 | Cn1c(=O)c2[nH]c(-c3ccc(S(=O)(=O)O)cc3)nc2n(C)c1=O | 31.8% (active)
46 | NCCCC(N)(C(=O)O)C(F)F (centres undefined) | 4.1% (active)

Row | Structure (SMILES) | inhibition
47 | NC/C=C/C(=O)O | 1.4% (active)
48 | CCCCOC(=O)NS(=O)(=O)c1sc(CC(C)C)cc1-c1ccc(Cn2c(CC)nc3c(C)cc(C)nc32)cc1 | 15.1% (active)
49 | Nc1nc(Nc2ccccc2)nc2c1ncn2[C@@H]1O[C@H](CO)[C@H](O)C1O (some centres undefined) | 8.8% (active)
50 | COc1ccc(CN(CCN(C)C)c2ccccn2)cc1 | 36.6% (active)
51 | C=CCc1ccccc1OCC(O)CNC(C)C (centres undefined) | 1.7% (active)
52 | CC1(C)NC(=O)N(c2ccc([N+](=O)[O-])c(C(F)(F)F)c2)C1=O | -8.3% (inactive)
53 | O=c1c(-c2ccc(O)cc2)coc2cc(O)cc(O)c12 | 33.2% (active)
54 | OC1(c2ccc(Cl)cc2)CCN(Cc2c[nH]c3ccccc23)CC1 | 14.4% (active)
55 | Oc1ccc(/C=C/c2cc(O)cc(O)c2)cc1 | 78% (active)
56 | CC(CCc1ccc(O)cc1)NCCc1ccc(O)c(O)c1 (centres undefined) | 83.4% (active)
57 | S=C(Nc1ccccc1)Nc1nccs1 | 35.5% (active)
58 | Oc1ccc(O)cc1 | 14.7% (active)
59 | O=S(=O)(c1cccc2c(Cl)cccc12)N1CCCNCC1 | 7.1% (active)
60 | O=C(O)CN(CCN(CC(=O)O)CC(=O)O)CCN(CC(=O)O)CC(=O)O | 25.6% (active)
61 | CCCCCCCCCCCCCCCCCCOC[C@H](COP(=O)([O-])OCC[N+](C)(C)C)OC | -5.6% (inactive)
62 | Oc1ccc(-c2nc(-c3ccc(F)cc3)c(-c3ccncc3)[nH]2)cc1 | 97% (active)
63 | O=C(O)Cc1ccc(O)c(O)c1 | 52.8% (active)
64 | C#C[C@]1(O)CC[C@H]2[C@@H]3CCC4=Cc5oncc5CC4(C)[C@H]3CCC21C (some centres undefined) | 22.1% (active)
65 | CN(C)CCOC(c1ccccc1)c1ccccc1 | 15.9% (active)
66 | COc1cc(C(O)CO)ccc1O (centres undefined) | 13.7% (active)
67 | CC(C)Cc1ccc(C(C)C(=O)O)cc1 (centres undefined) | -0.2% (inactive)
68 | C=CCc1cccc(/C=N/NC(=O)CN2CCN(Cc3ccccc3)CC2)c1O | 1.7% (active)
69 | C[N+](C)(C)CCOP(=O)(O)OP(=O)([O-])OC[C@H]1O[C@@H](n2ccc(N)nc2=O)C(O)[C@H]1O (some centres undefined) | 20.6% (active)

Row | Structure (SMILES) | inhibition
70 | CCCCS(=N)(=O)CCC(N)C(=O)O (centres undefined) | -11.1% (inactive)
71 | NC(=O)c1cn(Cc2c(F)cccc2F)nn1 | -7.2% (inactive)
72 | O=c1onc2n1-c1cc(Br)ccc1OC2 | 5.7% (active)
73 | COc1ccc2c(c1)c(CC(=O)O)c(C)n2C(=O)c1ccc(Cl)cc1 | 15.5% (active)
74 | CC(N)C1CCC(C(=O)Nc2ccncc2)CC1 (centres undefined) | 23% (active)
75 | N[C@H]1CONC1=O | 3.7% (active)
76 | OCC1O[C@H]([S-])[C@@H](O)C(O)[C@@H]1O.[Au+] (some centres undefined) | 29.5% (active)
77 | CC1=C(CC(=O)O)c2cc(F)ccc2/C1=C\c1ccc(S(C)(=O)=O)cc1 | 13.7% (active)
78 | CN1CCc2cccc3c2C1Cc1ccc(O)c(O)c1-3 (centres undefined) | 73.2% (active)
79 | CCc1ccc2c(-c3cccc(Cl)c3)nc(=O)n(CC)c2n1 | 20% (active)
80 | CNc1cc(NS(=O)(=O)c2ccc(N)cc2)nc(NC)n1 | 1.3% (active)
81 | O=c1c2ccccc2nc2n1CCc1c-2[nH]c2ccccc12 | 5.7% (active)
82 | NC(C(=O)N[C@@H]1C(=O)N2C(C(=O)O)=C(Cl)CS[C@H]12)c1ccccc1 (some centres undefined) | 23.8% (active)
83 | Brc1c(Br)c(Br)c2[nH]cnc2c1Br | 18.9% (active)
84 | CCCCNC(=O)NS(=O)(=O)c1ccc(C)cc1 | 10.2% (active)
85 | Cn1cnc2c1c(=O)[nH]c(=O)n2C | 0% (inactive)
86 | C[C@H](NC(CCc1ccccc1)C(=O)O)C(=O)N1CCC[C@H]1C(=O)O (some centres undefined) | -5.7% (inactive)
87 | NC(Cc1cccc(-c2ccccc2CP(=O)(O)O)c1)C(=O)O (centres undefined) | 5.3% (active)
88 | Nc1ncnc2c1c(I)cn2[C@@H]1C[C@H](N)[C@@H](O)[C@H]1O | 22.5% (active)
89 | Nc1nc(N)c2nc(-c3ccccc3)c(N)nc2n1 | -11.2% (inactive)
90 | Nc1nc2ccc(OC(F)(F)F)cc2s1 | 7.2% (active)
91 | O=[N+]([O-])c1ccc2c(c1)S(=O)(=O)C=C2 | 39.1% (active)
92 | NC(N)=NC(N)=Nc1cccc(Cl)c1 | 25.1% (active)

Row | Structure (SMILES) | inhibition
93 | CC[N+](CC)(CC)CC | -0.4% (inactive)
94 | NCCC1CCCC(CCN)N1 (centres undefined) | 6.6% (active)
95 | CC(=O)[C@H]1CC[C+]2C3CC=C4C[C@@H](OS(=O)(=O)[O-])CC[C@]4(C)C3CC[C@@]21C (some centres undefined) | -11.2% (inactive)
96 | Nn1nnc2ccccc21 | 21.7% (active)
97 | COC(=O)[C@H]1[C@H]2C[C@H]3c4[nH]c5ccccc5c4CCN3C[C@H]2CC[C@@H]1O | 50.6% (active)
98 | O=c1[nH]c2cc(Cl)ccc2c(O)c1-c1ccc(Oc2ccccc2)cc1 | 8.7% (active)
99 | CC1CCN(CC[C@H]2CCCN2S(=O)(=O)c2cccc(O)c2)CC1 | 2.8% (active)
100 | CNC(=O)[C@H]1O[C@@H](n2cnc3c(NCc4cccc(I)c4)ncnc32)C(O)[C@H]1O (some centres undefined) | 14% (active)
101 | CN1C(C(=O)Nc2ccccn2)=C(O)c2ccccc2S1(=O)=O | 35.6% (active)
102 | Cc1cccc(C(=O)NCN2CCN(c3ccccc3C#N)CC2)c1 | -17.3% (inactive)
103 | CCN(CC)CCCCCCCCOC(=O)c1cc(OC)c(OC)c(OC)c1 | 17.3% (active)
104 | CC1(C)C(=O)N(CCN2CCC(C(=O)c3ccc(F)cc3)CC2)c2ccccc21 | 7.2% (active)
105 | CC(C)(C)[C@]1(O)CCN2C[C@H]3c4ccccc4CCc4cccc(c43)[C@@H]2C1 | -3.5% (inactive)
106 | CN(C(=O)CCCOc1ccc2[nH]c(=O)ccc2c1)C1CCCCC1 | 13.1% (active)
107 | O=C(O)C1=CCCNC1 | 5.6% (active)
108 | CCCCC1C(=O)N(c2ccccc2)N(c2ccccc2)C1=O | 11.8% (active)
109 | NO | -43.8% (inactive)
110 | CC1(C)CCC=[N+]1[O-] | 6.8% (active)
111 | CN1CCN(C2=Nc3cc(Cl)ccc3Nc3ccccc32)CC1 | 78.4% (active)
112 | CCN(CC)CCNC(=O)c1ccc(NC(C)=O)cc1 | -4.7% (inactive)
113 | COc1cc2c(c(OC)c1OC)-c1ccc(OC)c(=O)cc1[C@@H](NC(C)=O)CC2 | -1% (inactive)
114 | O=S(=O)(c1cccc2c(I)cccc12)N1CCCNCC1 | 6% (active)
